Measured values from PubChem BioAssay (NCI).
About 79,000 compounds went through this panel and 15% of them were active in at least one assay; those are over-represented in the sample as a whole. The source made the active and inactive calls. Cut-off read from the data, not from the text of the source: active = growth inhibition above about 70%; inactive = the rest.

Assay: NCI Yeast Anticancer Drug Screen. Data for the rad50 strain (AID 155);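 note: 0% = growth of vehicle-only cultures of the same strain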
Details: S. cerevisiae rad50 strain growth inhibition; at 50.0 µM; stronger effect = higher value
How it was run: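 Vehicle-treated cultures provide the reference for the growth inhibition reported for compound-exposed, repair-deficient yeast.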

SMILES | growth inhibition
Oc1ccccc1N=CC1CCCCC1 | 69% (inactive)
CC(O[Si](c1ccccc1)(c1ccccc1)C(C)(C)C)[C@H](NC(=O)OC(C)(C)C)C(=O)O[Si](c1ccccc1)(c1ccccc1)C(C)(C)C (stereo not given in full) | 89.9% (active)
Cn1c(=O)c2c3oc(=O)cc(O)c3c(=O)n3c4ccccc4n(c1=O)c23 | 74.8% (active)
CCCCCCCCCCCCCCC(O)C(=O)O (stereo not given) | 68.7% (inactive)
O=[N+]([O-])c1cc(I)cc(/C=N/NS(=O)(=O)c2ccc(F)cc2)c1O | 84.2% (active)
CCC/C=C1/OC(=O)C2=C[C@H]3CC[C@]21[C@]1(OC(=O)C2=C1CCC=C2)[C@H]3CCC | 88.2% (active)
C=C(CC)C[C@@H]1C[C@]2(C(=O)OC)c3[nH]c4ccccc4c3CCN2C1=O | 52.5% (inactive)
Cc1ccc(N2C(=O)C(Cl)=C(Cl)C2=O)cc1 | 99.3% (active)
COc1cc2c(cc1O)CCCCC2 | 41.1% (inactive)
CC(C)Cc1cc(O)cc2ccccc12 | 98.9% (active)
CCN(CC)Cc1cc(Nc2c3ccccc3nc3c4ccccc4n(C)c23)ccc1O | 74.2% (active)
CC(=O)Nc1ccc(-c2csc(Nc3ccnc4cc(Cl)ccc34)n2)cc1 | 69.8% (inactive)
NNc1ccccc1F | 99.2% (active)
O=C(O)C1(Cc2ccc3c(c2)CCC3)Cc2ccccc2C1=O (stereo not given) | 89.9% (active)
c1cc2cc(Cc3ccc4[nH]ccc4c3)ccc2[nH]1 | 12.2% (inactive)
COc1cc(C(c2cc3c(cc2O)OCO3)N2CCOCC2)ccc1O (stereo not given) | 44.8% (inactive)
Cc1c(N)nc(C2CC(=O)N2CC(N)C(N)=O)nc1C(=O)NC(C(=O)NC(C)C(O)C(C)C(=O)NC(C(=O)NCCc1nc(-c2nc(C(=O)NCCNCC(C)O)cs2)cs1)C(C)O)C(OC1OC(CO)C(O)C(O)C1OC1OC(CO)C(O)C(OC(N)=O)C1O)c1cnc[nH]1 (stereo not given) | 92.7% (active)
Cc1[nH]nc(C(=O)N(C)C)c1N=NN(C)C | 97.8% (active)
CSc1c(S(C)=O)c2ccccc2n1C (stereo not given) | -20.6% (inactive)
CN(C)c1ccc(C=Nc2cnc3ccccc3c2)cc1 | -54.4% (inactive)

SMILES | growth inhibition
CCCCCCCCCCCCCCCc1nc(SCC(=O)O)n[nH]1 | 54.8% (inactive)
Cc1ccc(S(=O)(=O)Oc2c([N+](=O)[O-])cc(C)cc2[N+](=O)[O-])cc1 | 96.6% (active)
CCOC(=O)c1c(Cl)nnc(-c2ccccc2)c1-c1ccccc1 | 98.2% (active)
Cc1cc(O)c(C=NC(=S)C(N)=S)c(=O)o1 | -27.7% (inactive)
C/C(=N\NC(=S)NC(C)(C)C)c1ccccn1 | 77% (active)
S=C(Nc1ccc(Br)c(Cl)c1)SCc1ccc2c(c1)OCO2 | 88% (active)
CC(=O)Nc1ccc(S(=O)(=O)N/N=C/c2cc(I)cc([N+](=O)[O-])c2O)cc1 | 89% (active)
CCCC(O)CNCc1ccc(N(C)C)cc1 (stereo not given) | 30.1% (inactive)
CC(=O)Nc1nnc(-c2coc3ccccc3c2=O)s1 | 50.9% (inactive)
COc1ccc(CSC(=S)Nc2ccc(Cl)c(C(F)(F)F)c2)cc1 | 89.7% (active)
CC(=O)Sc1ccc(Br)cc1 | 45.3% (inactive)
O=C(CNc1cccc(Cl)c1)Nn1c(-c2ccccc2)nc2ccccc2c1=O | 92% (active)
Cc1ccc(S(=O)(=O)c2cc(O)c(O)c3ccc(Br)cc23)cc1 | 79.5% (active)
Fc1cccc2c1cc1ccc3cccc4ccc2c1c34 | 89.2% (active)
COC1=C(/C(=N/Nc2ccc([N+](=O)[O-])cc2[N+](=O)[O-])c2ccccc2)COC1=O | 17.1% (inactive)
CCOC(=O)c1cnccc1CC1(C#N)c2ccccc2C=CN1C(=O)c1ccccc1 (stereo not given) | 86.7% (active)
CCCCNc1ccc(-c2c(N)nc(N)nc2CC)cc1[N+](=O)[O-] | 62.4% (inactive)
O=C(NC1CCN(Cc2ccccc2)CC1)c1cccc(I)c1 | 51.7% (inactive)
O/N=C1/CC2CCCc3ccc4cccc1c4c32 (stereo not given) | 60.2% (inactive)
CC(C)c1cc(O)c2c(c1O)C1CC3C(C)(C)CCC[C@]23C(=O)O1 (stereo not given in full) | 92.5% (active)
